Potency data for five compounds are collected here from PubChem BioAssay AID2061322 (National Center for Advancing Translational Sciences (NCATS), 2025).

Molecules are shown by their SMILES. Inconclusive results are not listed. Activity calls are given as the source filed them. Calls come from the whole dose curve; as a rule, active = well fitted inhibition curve with a large enough effect; inconclusive = small, poorly fitted or top-dose-only effect; inactive = flat fitted curve, though single readings scatter.

A short description of this assay: Identification of antibody-drug conjugate (ADC) payloads which are substrates of ATP-binding cassette drug efflux transporters: ABCG2-HEK293-R5 cell line with Ko143. The following applies: ABCG2-HEK293-R5 with Ko143, CellTiter-Glo viability, 48 h. The source says:
Antibody-drug conjugates (ADCs) feature an antibody recognizing a specific protein joined to a potent toxic payload. Numerous antibody-drug conjugates have received FDA approval; however, clinical resistance arises. Resistance mechanisms include decreased expression or mutation of the antibody target, impaired payload release, or increased expression of ATP-binding cassette (ABC) efflux transporters associated with multidrug resistance. We therefore sought to characterize the interaction of ABC multidrug transporters with ADC payloads. We performed a high-throughput screen with 27 common ADC payloads using cells lines expressing ABC transporters P-glycoprotein (P-gp, encoded by ABCB1) or ABCG2 (encoded by ABCG2). Confirmatory assays were also performed using cells transfected to express P-gp, ABCG2, or MRP1 (encoded by ABCC1). Several commonly used ADC payloads were substrates of P-gp, including calicheamicin gamma1, monomethyl auristatin E, DM1, and DM4. All the pyrrolobenzodiazepines tested - SJG136, SGD-1882, SG2057, and SG3199 - were substrates of P-gp, ABCG2, and MRP1. […] These findings highlight the risk of transporter-mediated resistance with certain ADC payloads and underscore the importance of selecting payloads that evade ABC transporter recognition in future ADC development.
HEK-293 cells were transfected with empty vector (pcDNA) or vector containing the human ABCB1 (MDR-19), ABCG2 (R-5), or ABCC1 gene (MRP1) and were maintained in EMEM with 2 mg/mL G418 added to maintain transporter expression. The HeLa derivative KB-3-1 and the P-gp overexpressing KB-8-5-11 subline were maintained in DMEM; KB-8-5-11 additionally received 100 ng/mL colchicine. H460 parental cells were obtained from the Division of Cancer Treatment and Diagnosis Tumor Repository, National Cancer Institute at Frederick, MD and were cultured in RPMI. The ABCG2 expressing subline H460 MX20 was generated by selecting H460 cells in 20 nM mitoxantrone. Media in all cases was supplemented with 10% FBS and 1% penicillin-streptomycin. We explored 27 common ADC payloads, in two orthogonal, paired cell line sets-a drug selected and transfected set for each transporter--to identify substrates of the ABC transporters P-gp and ABCG2. Compounds were sourced from Levena Biopharma (San Diego, CA), Selleck Chem (Houston, TX), ChemieTek (Indianapolis, IN), or Microsource Discovery Systems (Gaylordsville, CT). Screening was performed as previously described. Briefly, cells were plated at a density of 500 cells/well in 1536 well plates with compounds added using a 1536-head pin tool (Kalypsys, San Diego CA). Cells were incubated with cytotoxic drugs and processed with CellTiter Glo reagent (Promega, Madison, WI) to determine viability after 48 hours. P-gp substrates were identified by comparing compound activity between paired sets of low-expressing (sensitive) and over-expressing (resistant) cell lines.
For orientation: In ATP-based viability assays light output follows the ATP content of the culture.
Regarding `CC(C)(C)OC(=O)Nc1ccc2[nH]c(C(=O)N3C[C@@H](CCl)c4c3cc(O)c3ccccc43)cc2c1`, the Potency is 30 nM (active). With `CN(C)CCOc1ccc2[nH]c(C(=O)N3C[C@@H](CCl)c4c3cc(O)c3ccccc43)cc2c1` the figure was 1.9 nM (active). For `COC(=O)c1cc2c3c(cc(O)c2[nH]1)N(C(=O)c1cc2cc(OC)c(OC)c(OC)c2[nH]1)CC3CCl` (stereo not given) the value was 4.2 nM (active); for `CCN(C(C)=O)[C@H]1CO[C@@H](O[C@H]2[C@H](O[C@H]3C#C/C=C\C#C[C@]4(O)CC(=O)C(NC(=O)OC)=C3/C4=C\CSSSC)O[C@H](C)[C@@H](NO[C@H]3C[C@H](O)[C@H](SC(=O)c4c(C)c(I)c(O[C@@H]5O[C@@H](C)[C@H](O)[C@@H](OC)[C@H]5O)c(OC)c4OC)[C@@H](C)O3)[C@@H]2O)C[C@@H]1OC`, 33.6 nM (active). Consider `CCN[C@H]1CO[C@@H](O[C@H]2[C@H](O[C@H]3C#C/C=C\C#C[C@]4(O)CC(=O)C(NC(=O)OC)=C3/C4=C\CSSSC)O[C@H](C)[C@@H](NO[C@H]3C[C@H](O)[C@H](SC(=O)c4c(C)c(I)c(O[C@@H]5O[C@@H](C)[C@H](O)[C@@H](OC)[C@H]5O)c(OC)c4OC)[C@@H](C)O3)[C@@H]2O)C[C@@H]1OC`, for which the Potency was 3 nM (active).
